The list is not random: actives were taken first. Their share in the collection is about 28%.
CYP2C19 inh = blockers of cytochrome P450 2C19 activity – biochemical, luminescence, ADME assay, primary screen; AID 778, 2007; CYP2C19 Supersomes, luciferin-H EGE luminescence, 30 min; P33261; hit rate 21% among 96,000; inhibition, % at 5 µM;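 active means CYP2C19 inhibition above a set limit at 5 µM in the primary screen, cut at about 50% in these data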;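 further: plate controls were negative control wells for no effect and 2.5 mM tranylcypromine positive control for full effect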
PLK1 kinase inh = human PLK1 kinase inhibitors, primary screen, biochemical, TR-FRET; Serine/threonine-protein kinase PLK1 (Homo sapiens), P53350; inhibition, % at 10 µM; hit rate 0.53% among 97,000; recombinant PLK1 kinase, TR-FRET peptide phosphorylation;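 active means inhibition of 50% or more in the single-concentration screen; inactive means inhibition below 50%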;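 further: 0% = DMSO max control and 100% = H-89 dihydrochloride min control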
Target sequence (P53350 whole entry, looked up): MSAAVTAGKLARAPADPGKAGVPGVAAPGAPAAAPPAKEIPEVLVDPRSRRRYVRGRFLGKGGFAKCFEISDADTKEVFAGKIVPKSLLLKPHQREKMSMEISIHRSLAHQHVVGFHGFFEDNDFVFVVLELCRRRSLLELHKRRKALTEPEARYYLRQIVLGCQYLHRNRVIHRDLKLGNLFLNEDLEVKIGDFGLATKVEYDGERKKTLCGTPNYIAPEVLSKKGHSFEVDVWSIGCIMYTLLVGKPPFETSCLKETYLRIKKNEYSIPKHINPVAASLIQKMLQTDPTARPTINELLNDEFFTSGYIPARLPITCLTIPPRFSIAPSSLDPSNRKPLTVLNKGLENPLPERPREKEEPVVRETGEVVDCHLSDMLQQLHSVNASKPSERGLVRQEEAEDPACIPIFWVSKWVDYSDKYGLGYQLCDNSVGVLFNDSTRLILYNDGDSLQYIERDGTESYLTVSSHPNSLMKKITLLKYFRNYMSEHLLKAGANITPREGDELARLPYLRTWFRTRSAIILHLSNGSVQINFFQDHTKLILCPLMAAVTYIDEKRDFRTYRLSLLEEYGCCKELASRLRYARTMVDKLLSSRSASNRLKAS
PLK1 PBD inh = Plk1 polo box domain binding inhibitors, primary screen, biochemical, fluorescence polarization; hit rate 0.13% among 97,000; Serine/threonine-protein kinase PLK1 (Homo sapiens), P53350; AID 693, 2007; inhibition, %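 (tested at about 20 µM)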; Plk1 PBD phosphopeptide binding; in the data active means inhibition above about 34%, passing the limit was not always enough
CYP2C9 inhib = blockers of cytochrome P450 2C9 activity – biochemical, luminescence, ADME assay, primary screen. P11712. CYP2C9 Supersomes, luciferin-H conversion. inhibition, % at 5 µM. hit rate 20% among 96,000. AID 777, 2007;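 active means blocking of liver enzyme CYP2C9 beyond about 50% at 5 µM, limit read from the data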
CYP2C19 activ = human CYP2C19 activators, primary screen, biochemical, luminescence. activation factor at 5 µM. recombinant CYP2C19, luciferin-H EGE luminescence; active compounds read high; 0 = fully inhibited enzyme, 1 = untreated enzyme. Cytochrome P450 2C19 (Homo sapiens), P33261. 96,000 tested, under 10 active;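 active means activation factor of at least 2 at 5 µM in the primary screen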;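 further: 0 = wells with 2.5 mM tranylcypromine and 1 = vehicle-only wells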
CYP2C9 activ = human CYP2C9 activators, primary screen, biochemical, luminescence; AID 1024, 2008; activation factor at 5 µM; hit rate 1.4% among 96,000; recombinant CYP2C9, luciferin-H conversion; active compounds read high; factor 1 = untreated enzyme, 0 = blocked; Cytochrome P450 2C9 (Homo sapiens), P11712;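 active means activation factor of 2 or more for CYP2C9 at a 5 µM dose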;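 further: 0 = sulfaphenazole-blocked wells and 1 = vehicle-only wells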
Starred values were filed as active, the others as inactive; · = not tested or not shown.

SMILES | CYP2C19 inh | PLK1 kinase inh | PLK1 PBD inh | CYP2C9 inhib | CYP2C19 activ | CYP2C9 activ
CCN1C(=O)c2cccc3c(S(=O)(=O)Nc4ccc(OC)cc4OC)ccc1c23 | 77.9* | 2.0 | 0.1 | 95.7* | 0.2 | 0
CC(C)c1ccc(C(=O)CC2(O)C(=O)N(CN3CCOCC3)c3ccccc32)cc1 (stereo not given) | 77.7* | -2.3 | -1.9 | 17.5 | 0.2 | 0.8
O=C(NCCCN1CCc2ccccc2C1)C1CCN(S(=O)(=O)N2CCCC2)CC1 | 11.7 | -6.1 | 14.3 | 9.7 | 0.9 | 0.9
Cc1cnc(C(=O)Nc2ccc(-n3cnnn3)cc2)cn1 | 3.1 | -10.3 | 17.2 | 4.8 | 1 | 1
O=C1CSC(c2ccccc2F)N1c1cc(Cl)ccc1O (stereo not given) | 83.7* | -13.2 | -46.1 | -34.4 | 0.2 | 1.3
CC(=O)Nc1cc(S(=O)(=O)Nc2ccc(C)cc2)c(C)cc1C | 13.0 | -7.6 | -7.0 | 19.0 | 0.9 | 0.8
O=C(CC(NS(=O)(=O)c1ccc(Cl)cc1)c1ccco1)NCc1ccco1 (stereo not given) | 61.3* | 1.6 | 2.4 | 43.9 | 0.4 | 0.6
CCn1c(-c2ccc(-c3ccccc3)cc2)c[nH]c1=S | 81.3* | -9.6 | -31.2 | 19.2 | 0.2 | 0.8
Cc1c(CNC(=O)c2cnn3c2NC(c2ccccc2)CC3C(F)(F)F)cnn1C (stereo not given) | -2.2 | -3.4 | 28.9 | 29.8 | 1 | 0.7
CCC(=O)NCCc1nc2cc(NC(=O)c3ccccc3OC)ccc2n1C | -0.6 | -14.4 | 2.9 | -7.8 | 1 | 1.1
Cc1ccc(NS(=O)(=O)c2ccccc2)c2c1CC(C)(C)O2 | 65.7* | -11.2 | 7.3 | -100.0 | 0.3 | 2*
CCOc1ccccc1-c1nc(-c2ccc(NC(=O)Cc3ccccc3OC)cc2)no1 | 52.1* | -12.9 | -25.3 | -104.2 | 0.5 | 2*
CC(=O)c1ccc(N2CCN(C(=O)c3cc(-c4ccc5c(c4)OCO5)nc4ccccc34)CC2)cc1 | 36.7 | -14.1 | -5.2 | 62.5* | 0.6 | 0.4
CCOC(=O)N1CCC(NC(=O)CSCc2nc(-c3sccc3C)oc2C)CC1 | 41.2 | -15.5 | 10.0 | 22.0 | 0.6 | 0.8
CCc1ccc(OCC(=O)N2CCN=C2c2ccccc2)cc1 | 33.3 | -34.5 | -18.4 | 36.8 | 0.7 | 0.6
Cc1nc(SCC(=O)N2CCC(C(N)=O)CC2)n[nH]1 | 12.9 | -6.2 | -0.1 | -1.3 | 0.9 | 1
CCOC(=O)c1cc(C)n(Cc2cccc(OC)c2OC)c1C | 17.1 | -8.0 | -27.1 | 43.0 | 0.8 | 0.6
COc1ccccc1CCNC(=O)CCn1c(=O)oc2ccccc21 | 82.6* | -14.3 | 33.6 | 44.1 | 0.2 | 0.6
COC(=O)c1cc2c(=O)n3cccc(C)c3nc2n(Cc2cccnc2)c1=N | 0.1 | · | · | 15.5 | 1 | 0.8
O=C(NN1CCOCC1)c1cc(-c2cccc(Cl)c2)nc2ccccc12 | 12.9 | -8.3 | 15.9 | 6.8 | 0.9 | 0.9
CCOC(=O)c1cccc(NS(=O)(=O)c2c(C)[nH]c(=O)[nH]c2=O)c1 | 8.7 | 2.7 | 7.4 | 19.6 | 0.9 | 0.8
COCCn1nnnc1C(C(C)C)N(Cc1ccccc1)Cc1cc2cc(OC)ccc2[nH]c1=O (stereo not given) | 76.6* | · | · | 83.7* | 0.2 | 0.2
COc1cc2c(c(OC)c1)C(c1ccncc1)CC(=O)N2 (stereo not given) | 76.5* | · | · | 90.0* | 0.2 | 0.1
C=CCn1c(SCc2c(C(=O)OC)sc(N)c2C(=O)OC)nnc1-c1ccc(Br)cc1 | 71.5* | -10.4 | 21.0 | 87.1* | 0.3 | 0.1
CCOc1ccc(C(F)(F)F)cc1NC(=O)c1ccc(OC)c([N+](=O)[O-])c1 | -0.6 | -12.0 | -9.4 | -5.2 | 1 | 1.1
SMILES | CYP2C19 inh | PLK1 kinase inh | PLK1 PBD inh | CYP2C9 inhib | CYP2C19 activ | CYP2C9 activ
CC(Oc1ccc(Cl)cc1Cl)C(=O)N/N=C1\CCCc2ccccc21 (stereo not given) | 42.9 | -5.3 | 27.1 | 60.4* | 0.6 | 0.4
COc1ccc(C)cc1NC(=O)C1CCN(S(=O)(=O)c2cccc3cccnc23)CC1 | -6.8 | -10.1 | 10.4 | -173.8 | 1.1 | 2.7*
Cc1cnc(NC(=O)CSc2nnc(-c3cccs3)n2C)s1 | 23.9 | -13.0 | -12.6 | 12.3 | 0.8 | 0.9
CC1=C(C(=O)Nc2cc(C)ccc2C)C(c2cccs2)NC(=S)N1 (stereo not given) | 1.2 | -6.0 | -2.3 | 21.7 | 1 | 0.8
Cn1c(=O)c2c(ncn2CCN(CCO)Cc2ccccc2)n(C)c1=O | -6.3 | -9.2 | -6.2 | -10.3 | 1.1 | 1.1
Cc1cccc(C)c1OCC(O)Cn1nnc2ccccc21 (stereo not given) | 59.4* | -6.0 | 42.3 | 16.9 | 0.4 | 0.8
Cn1c(=O)c2c(nc(Br)n2Cc2ccc3ccccc3c2)n(C)c1=O | 39.1 | -3.2 | -31.8 | 28.3 | 0.6 | 0.7
COc1ccccc1-c1nnc(SCC(=O)Nc2nc(-c3ccccc3)cs2)n1C | 91.4* | -12.7 | -30.1 | 98.5* | 0.1 | 0
COC(=O)c1c(-c2ccc(Br)cc2)csc1NC(=O)Cc1ccc(OC)c(OC)c1 | 30.6 | 22.6 | -42.5 | 63.2* | 0.7 | 0.4
Cc1cc(Cl)c(OCCN2C(=O)NC(C)(C)C2=O)c(Br)c1 | 97.6* | -14.5 | -17.8 | 13.8 | 0 | 0.9
CC(=O)NCC(=O)N(C)C(C(=O)Nc1ccc(C(C)C)cc1)c1ccccc1 (stereo not given) | -4.8 | -5.3 | 2.9 | 5.6 | 1 | 0.9
COC(=O)c1ccc(NC(=O)CN(c2ccc(C)cc2)S(=O)(=O)c2c(C)nn(C)c2C)cc1 | 14.1 | -17.6 | -20.2 | 26.5 | 0.9 | 0.7
c1ccc2nc(N3CCOCC3)c(N3CCOCC3)nc2c1 | 14.9 | -3.2 | -8.3 | 16.0 | 0.9 | 0.8
CC1(C)CC(=O)C(C=NCCN2CCN(C(=S)Nc3ccc(F)cc3)CC2)=C(O)C1 | 75.2* | -11.9 | 1.9 | 18.5 | 0.2 | 0.8
O=c1c2cccnc2[nH]c(=S)n1CCC1=CCCCC1 | 9.3 | -5.7 | 11.0 | 27.1 | 0.9 | 0.7
COc1ccc(CNC(=O)CCCNS(=O)(=O)c2cccc3nonc23)cc1 | 34.9 | · | · | 26.0 | 0.7 | 0.7
O=C1c2[nH]nc(-c3ccccc3O)c2C(c2ccccc2F)N1Cc1ccco1 (stereo not given) | 85.1* | -6.6 | -23.7 | 94.9* | 0.1 | 0.1
COCCn1c(C)cc(C(=O)CN2C(=O)NC3(CCCCCCC3)C2=O)c1C | 24.8 | 5.7 | 25.5 | -285.4 | 0.8 | 3.9*
CCOC(=O)CN1C(=O)C(O)(CC(=O)c2cccc(OC)c2)c2ccccc21 (stereo not given) | 62.8* | -2.4 | -0.4 | 27.7 | 0.4 | 0.7
COc1ccc(OC)c(S(=O)(=O)NC2CCN(Cc3ccccc3)CC2)c1 | 23.5 | -10.7 | 3.3 | 24.6 | 0.8 | 0.8
O=C(NCCC1=CCCCC1)C(c1ccccc1)c1ccccc1 | 10.7 | -7.0 | 21.0 | 23.9 | 0.9 | 0.8
COc1ccc(NC(=O)CN2CCN(CC(=O)Nc3ccccc3F)CC2)c(OC)c1 | 97.5* | -8.7 | -17.2 | 70.9* | 0 | 0.3
CCC(C)NC(=O)Nc1ccc2c(c1)N(C)C(=O)c1ccccc1S2 (stereo not given) | 69.8* | -3.3 | 16.1 | 97.0* | 0.3 | 0

Screens as filed in PubChem.
